Screening data: PubChem BioAssay, Buhrlage Lab, Dana-Farber Cancer Institute and Novartis Institutes for BioMedical Research (Cambridge, Mass)
USP30 inh: inhibitors of human USP30 deubiquitinase | Ubiquitin carboxyl-terminal hydrolase 30 (Homo sapiens), Q70CQ3 | purified USP30, Ub-rhodamine cleavage fluorescence | inhibition, % at 25 µM | 5.3% of 47,000 active | AID 1645860, 2021
USP28 block: inhibitors of human USP28 deubiquitinase; inhibition, % at 25 µM; purified USP28, Ub-rhodamine cleavage fluorescence, 30 min; 3% of 47,000 active; Ubiquitin carboxyl-terminal hydrolase 28 (Homo sapiens), Q96RU2; AID 1645857, 2021
Target sequence (Q96RU2 whole entry, looked up): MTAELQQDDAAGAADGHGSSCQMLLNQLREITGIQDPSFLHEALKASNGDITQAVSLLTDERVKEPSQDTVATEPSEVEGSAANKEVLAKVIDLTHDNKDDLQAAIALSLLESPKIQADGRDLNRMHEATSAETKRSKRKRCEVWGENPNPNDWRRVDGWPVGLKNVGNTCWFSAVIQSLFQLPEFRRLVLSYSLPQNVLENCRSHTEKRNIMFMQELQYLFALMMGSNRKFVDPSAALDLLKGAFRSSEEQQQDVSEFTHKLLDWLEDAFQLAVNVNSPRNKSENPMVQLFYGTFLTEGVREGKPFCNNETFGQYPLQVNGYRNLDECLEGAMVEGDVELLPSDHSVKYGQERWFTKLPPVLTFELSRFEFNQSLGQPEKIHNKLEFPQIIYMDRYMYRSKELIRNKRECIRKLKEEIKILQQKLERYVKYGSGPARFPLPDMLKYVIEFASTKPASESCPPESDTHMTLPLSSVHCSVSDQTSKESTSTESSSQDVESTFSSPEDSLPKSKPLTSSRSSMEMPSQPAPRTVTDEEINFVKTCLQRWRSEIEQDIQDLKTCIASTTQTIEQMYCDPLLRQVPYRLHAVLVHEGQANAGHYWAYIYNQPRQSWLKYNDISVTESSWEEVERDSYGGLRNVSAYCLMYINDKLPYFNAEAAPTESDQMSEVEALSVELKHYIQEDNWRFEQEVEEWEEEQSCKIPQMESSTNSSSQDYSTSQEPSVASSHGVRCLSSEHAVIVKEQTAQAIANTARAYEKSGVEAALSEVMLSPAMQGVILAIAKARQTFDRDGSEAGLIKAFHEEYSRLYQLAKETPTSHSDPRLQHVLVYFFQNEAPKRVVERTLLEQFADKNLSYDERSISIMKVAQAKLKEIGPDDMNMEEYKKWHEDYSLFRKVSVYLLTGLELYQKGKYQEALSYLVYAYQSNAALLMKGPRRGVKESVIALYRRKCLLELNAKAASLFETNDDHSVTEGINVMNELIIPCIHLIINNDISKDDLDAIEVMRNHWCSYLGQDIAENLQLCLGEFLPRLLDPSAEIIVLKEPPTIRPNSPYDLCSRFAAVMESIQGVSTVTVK
USP17 block: inhibitors of human USP17 deubiquitinase. Ubiquitin carboxyl-terminal hydrolase 17-like protein 5 (Homo sapiens), A8MUK1. purified USP17, Ub-rhodamine cleavage fluorescence, 3 h. inhibition, % at 50 µM. 6.5% of 47,000 active. AID 1645855, 2021
OTUD3 block: inhibitors of human OTUD3 deubiquitinase | 0.7% of 47,000 active | purified OTUD3, Ub-rhodamine fluorescence, 2 h | OTU domain-containing protein 3 (Homo sapiens), Q5T2D3 | inhibition, % at 25 µM
Of the large screens only hits and unclear results are named; the others gave an inactive call. The list is not random: actives were taken first. Their share in the collection is about 12%. Cut-off read from the data, not from the text of the source: active = inhibition above about 30%; inactive = the rest.

Cc1cc(C)c(C#N)c(SCC(=O)Nc2c(C#N)cnn2-c2ccccc2)n1	USP17 block 37 (no result: USP30 inh, USP28 block)
CSC1=N/C(=C/c2ccccc2)C(=O)N1c1ccc(F)c(Cl)c1	USP30 inh 33
O=C(NC1(c2nc(-c3cnccn3)no2)CCCCC1)c1ccn[nH]1	none
Cc1ccccc1-n1ncc(C(=O)Nc2cccc(C#N)c2)c1C1CC1	USP28 block 42
CC(=O)Nc1ccc(C2C3=C(CC(C)(C)CC3=O)Nc3onc(C)c32)cc1 (centres undefined)	none
O=C(Cn1cccc1-c1nc(-c2ccccc2)cs1)N1CCOCC1	USP17 block 73.5
Cn1c(=O)c(-c2ccc(C(=O)NCc3cccc(Cl)c3)cc2)nc2cccnc21	USP30 inh 82, USP17 block 67
COc1cccc(NC(=O)CCc2c(C)nn(-c3cc(N4CCCCC4)ncn3)c2C)c1	USP28 block 68.5
Cc1cc(=O)oc2cc(OCC(=O)NCc3ccncc3)ccc12	none
O=C(Nc1ccc2sccc2c1)c1ccc(F)cc1	USP30 inh 57.7, USP17 block 49.1
Cc1ccc(C)c(Nc2cc(C)nc3nc(-c4ccco4)nn23)c1	USP17 block 58
COc1ccc(NC(=O)C2=Cc3ccccc3OC2)cc1	USP30 inh 34
O=C(Nc1ccccc1)c1nnc(C(=O)N2CCCC(C(=O)N3CCCCC3)C2)s1 (centres undefined)	none
CC(C)(C)c1ccc(C(=O)Nc2ccc(O)cc2C(=O)O)cc1	none
Cc1cc(N2CCCC2c2nccnc2-c2nccn2C)ncn1 (centres undefined)	none
O=C(NCC(c1ccccc1)N1CCCC1)c1cc(-c2ccc3c(c2)OCCO3)on1 (centres undefined)	none
CC(=O)c1ccc(N2CCN(C(=O)c3ccc(-c4noc(C)n4)cc3)CC2)cc1	none
COC(=O)c1ccc(Nc2cc(C)nc3cc(C(F)(F)F)ccc23)cc1	USP30 inh 66, USP17 block 64
O=C(CN1C(=O)CSc2cccn2-c2ccccc21)NCc1ccccc1F	none
Cc1ccc(Cl)cc1-n1ncc2c1ncn1nc(C3CCCCC3)nc21	USP17 block 34
COc1ccccc1C(=O)N(Cc1ccccc1)C(C)(C)c1ccccc1	USP30 inh 36
N#Cc1ccc(Cl)cc1NC(=O)CN1C(=O)c2ccccc2S1(=O)=O	none
CC1Cc2ccccc2N1C(=O)CSc1nc(-c2ccccc2)c(-c2ccccc2)[nH]1 (centres undefined)	none
Cc1ccc(NC(=O)c2ccc3c(=O)n4c(nc3c2)CCCCC4)cc1S(=O)(=O)N1CCOCC1	USP17 block 36 (no result: USP30 inh, USP28 block)
Cn1c(SCC(=O)Nc2ccc(N3CCOCC3)cc2)nnc1-c1ccco1	none
O=[N+]([O-])c1ccccc1C(c1c[nH]c2ccccc12)c1c[nH]c2ccccc12	USP17 block 54
Cn1c(CN2CCCCCC2)nc2cc(NC(=O)c3ccccc3)ccc21	USP17 block 51
COc1ccc(Cc2nnc(Nc3ccc(F)cc3)[nH]c2=O)cc1OC	USP30 inh 35
COc1ccccc1NC(=O)N1CCC2(CC1)N=C(c1ccccc1)C(=O)N2	none
CC(=O)c1cccc(NC(=O)c2ccc(CN(c3ccc(C)c(C)c3)S(C)(=O)=O)cc2)c1	USP28 block 72.9
CC1CCCN(C(=O)CN2CCC3(CC2)CN(S(C)(=O)=O)Cc2ccccc2O3)C1 (centres undefined)	none
Cc1nn(-c2ccc(C(=O)N3CCCC3)cc2)c2c1C(=O)CCC2	none
CC(=O)Nc1ccc(NC(=O)c2sccc2Oc2ccc([N+](=O)[O-])cc2)cc1	none
O=C(Nc1ccc2c(c1)OCO2)c1ccc(N2CCCC2=O)cc1	USP17 block 49.9
CC(C)Cn1c(=O)[nH]c2c(C(=O)N3CCCCC3)snc2c1=O	none
COc1ccc(C2=NO[C@]3(C(=O)Nc4ccccc43)[C@H]2C(=O)c2ccco2)c(OC)c1	none
CCc1ncc(CN2CCc3c(nc4cc(C(C)(C)C)[nH]n4c3=O)C2)cn1	none
Cc1ccc(N2CCN(CCc3nc4cc(NC(=O)Nc5ccccc5)ccc4n3C)CC2)cc1	USP17 block 43
O=C1NCCCC1Cc1ccc(-c2cccc(C(=O)N3CCc4ccccc4C3)c2)cc1 (centres undefined)	USP30 inh 35, USP17 block 55
COc1ccccc1N1CCN(C(=O)c2ccc3c(c2)N(Cc2cc(C)ccc2C)C(=O)c2ccccc2S3=O)CC1 (centres undefined)	USP30 inh 50.8
Cc1ccccc1C(=O)Nc1cccc(-n2cnnn2)c1C	none
Cc1ccc2c(c1)C(=O)c1c(O)cccc1C2=O	none
COc1ccc(C(=O)COC(=O)c2ccccc2NS(=O)(=O)c2ccc(O)c([N+](=O)[O-])c2)cc1	USP30 inh 47, USP28 block 60, USP17 block 74, OTUD3 block 36
COc1ccc(CC(=O)NCc2ccc3[nH]c(C)cc3c2)cc1	USP17 block 56
CC(NC(=O)c1csc(C(=O)NC2CC2)n1)c1ccccc1 (centres undefined)	none
Cc1cc(C)c2cc(CN(C(=O)Nc3ccc(F)cc3)C3CCCC3)c(=O)[nH]c2c1	none
Cc1cccc(C)c1NC(=O)C(C)n1c(C)nc2onc(C)c2c1=O (centres undefined)	USP30 inh 43 (no result: USP17 block)
CCCC(=O)c1c[nH]c(C(=O)NCc2ccc(F)cc2)c1	USP28 block 34.7, USP17 block 68.9
O=C(c1cnc2ccccc2n1)N1CCC(S(=O)(=O)c2ccc(-c3ccco3)cc2)CC1	USP17 block 44.3
O=C1N[C@@H]2CCN(C(=O)CN3CSCC3=O)C[C@@H]2CCCCCOc2ccccc21	none
COc1ccc(CCn2c(C)c(C(C)=O)c3cc(OC(=O)COc4ccccc4)ccc32)cc1OC	none
Cc1cccc(N2CCN(C(=O)c3ccc(N4C(=O)CCS4(=O)=O)cc3)CC2)c1	none
COc1nc(OC)nc(N2CCC(NC(=O)C(Cc3cccc(C)c3)NC(C)=O)CC2)n1 (centres undefined)	none
O=C(Nc1cccc(F)c1)C1CCCN(S(=O)(=O)N2CCCCCC2)C1 (centres undefined)	USP17 block 53.3
Cn1c(=O)c(N2CCN(S(=O)(=O)c3ccccc3)CC2)nc2ccncc21	none
CCc1cccc(C)c1NC(=O)C1CCN(C(=O)C2CC(=O)N(c3ccc(C)cc3)C2)CC1 (centres undefined)	none (no result: USP17 block)
CCOc1cc2[nH]c(=O)n(CCCC(=O)NCc3ccco3)c(=O)c2cc1OCC	USP17 block 33
Cn1c(SCC(=O)Nc2ccccc2Br)nnc1-c1ccccn1	none
